The full list was thinned out, with hits kept by preference.
mcGAS RapidFire: inhibitors of Mus musculus cyclic GMP-AMP synthase, initial high-throughput assay, cell-free, RapidFire MS | 130,000 tested, 0.18% active | AID 1259397, 2018 | recombinant mouse cGAS, cGAMP by RapidFire MS | inhibition, % at 12.5 µM;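 active = inhibition of cGAS enzyme activity at or above 60%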;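 also: enzyme stimulated by 45 bp dsDNA with ATP and GTP substrates; cGAMP share of summed cGAMP plus half ATP and half GTP signals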
Target sequence (Q8C6L5 whole entry, looked up): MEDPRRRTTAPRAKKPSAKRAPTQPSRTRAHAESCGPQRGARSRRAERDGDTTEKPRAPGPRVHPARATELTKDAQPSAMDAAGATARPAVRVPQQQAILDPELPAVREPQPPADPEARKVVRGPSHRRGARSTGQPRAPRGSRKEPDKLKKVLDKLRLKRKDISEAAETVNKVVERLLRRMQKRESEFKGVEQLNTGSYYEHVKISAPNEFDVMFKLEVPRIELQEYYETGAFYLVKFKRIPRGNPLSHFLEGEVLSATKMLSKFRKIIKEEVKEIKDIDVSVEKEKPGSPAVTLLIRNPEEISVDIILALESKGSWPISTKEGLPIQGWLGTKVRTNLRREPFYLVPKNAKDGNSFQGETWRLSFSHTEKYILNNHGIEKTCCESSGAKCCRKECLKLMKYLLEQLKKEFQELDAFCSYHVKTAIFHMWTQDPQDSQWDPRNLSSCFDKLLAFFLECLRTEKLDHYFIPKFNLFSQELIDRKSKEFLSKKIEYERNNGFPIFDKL
Hits are given with their value; - = inactive.

SMILES	mcGAS RapidFire
CCOCc1nccc(-c2cc(C(=O)O)ccn2)n1	-
O=C(Nc1nnc(C2CC2)s1)c1cn(-c2ccc(Br)cc2)nn1	-
COc1cc(C(=O)NC(C(N)=O)c2ccccc2)ccc1OCCC(C)C (stereo not drawn)	-
CC(CNC(=O)NCc1ccc(S(C)=O)cc1)c1cccs1 (stereo not drawn)	-
Cc1ccc(NC(=O)C2CC(=O)N(C3CC3)C2)cc1C(F)(F)F (stereo not drawn)	-
O=C(CN(c1cccc([N+](=O)[O-])c1)S(=O)(=O)c1ccccc1)NC1CCCC1	-
OC[C@@H]1CCCN1Cc1csc(-c2ccc(Br)cc2)n1	-
COc1ccc(C=Cc2sc3ccccc3[n+]2CCCS(=O)(=O)O)cc1OCc1ccccc1	-
CCCCC(NC(=O)c1c(O)cccc1O)c1cccnc1 (stereo not drawn)	-
CN1C[N+]([O-])=C(c2ccccc2)C1(C)C	-
N[C@@H](Cc1cc(-c2ccc(Cl)cc2Cl)cc(CP(=O)(O)O)c1O)C(=O)O	70
COc1ccc(CC(=O)Nn2cnc3c(cnn3C(C)(C)C)c2=O)cc1OC	-
CC(C)C(C)NC(=O)c1ccc2c(c1)S(=O)(=O)Nc1ncnn1-2 (stereo not drawn)	-
CC1=C(c2ccccc2)[N+](=O)C(C)(c2ccc(Br)cc2)N1[O-] (stereo not drawn)	73
N#Cc1c(C2CCOC2)cc(-c2ccc(O)cc2)nc1N (stereo not drawn)	-
CCCc1cc(=O)[nH]c2n[nH]c(=S)n12	-
O=C(Nc1cnn(C23CC4CC(CC(C4)C2)C3)c1)c1cc(-c2ccccc2)on1	-
COc1ccc2c(c1)CCN(C(=O)Nc1n[nH]c(-c3ccccc3F)n1)C2	-
CCOCCn1c(SCC(=O)OCc2ccccc2)nc2c1c(=O)[nH]c(=O)n2C	-
CC1(C)CC2CC(C)(CN2C(=O)c2ccc(NS(=O)(=O)c3cccs3)cc2)C1 (stereo not drawn)	-
CN(CCCn1ccnc1)C(=O)Nc1cccc(Cl)c1F	-
Cc1ccc(S(=O)(=O)NC(c2cccs2)C2CC2)cc1C (stereo not drawn)	-
CCC(Nc1ccccc1)C(=O)N1CCN(c2ccccc2)CC1 (stereo not drawn)	-
CC(=O)c1[nH]c(C)c(C(=O)N2CC[C@@H](c3sccc3C)[C@H](O)C2)c1C	-
Cc1cccc(NC(=O)CCC2CCN(C(=O)CCN3CCCCC3=O)CC2)c1	-
SMILES	mcGAS RapidFire
Cc1nc(CCN)cc(N2CC3C[C@@H]4CC2C[C@H](C3)C4)n1	-
Cc1ccc(-c2nc(C=Nc3cccc(C)c3)c(O)o2)cc1	-
Cc1ccc(S(=O)(=O)NC(C)(C)CN2CCc3ccccc3C2)cc1	-
Cc1cc(O)c(-c2ccn[nH]2)c(=O)o1	-
COC(=O)c1cc(C2CC2)nc2c1c(-c1cccs1)nn2C1CCS(=O)(=O)C1 (stereo not drawn)	-
Cc1cccc(NC(=O)CC2C(=O)NCCN2C(=O)CN2CCN(c3ncccn3)CC2)c1 (stereo not drawn)	-
CCc1ccc(CN(C)C(=O)Cc2ccc(S(=O)(=O)N3CCCC3)s2)cc1	-
CCc1ccc(NC(=O)c2cc(C(C)O)c[nH]2)cc1 (stereo not drawn)	-
O=C(NCCc1ccccc1)C(C1CCCC1)N1CCN(C(=O)COCc2ccccc2)CC1 (stereo not drawn)	-
Cc1c(C(=O)N2CCN(c3ncnc4c3cnn4C)CC2)[nH]c2c1C(=O)CCC2	-
Cc1ccc2c(c1)c(CNC(=O)CCc1c(C)nn(C)c1C)nn2C	-
CC(Nc1ccc(Cl)cc1Cl)C(=O)O (stereo not drawn)	-
N#CCSc1nc(N)c(C#N)c(-c2ccc(O)cc2)c1C#N	-
C=C(C)Cn1c(N2CCN(Cc3ccccc3Cl)CC2)nc2c1c(=O)[nH]c(=O)n2C	-
CCOC(=O)CNC(=O)CSc1ncnc2c1nnn2CC	-
CC(C)c1nccn1CCCNC(=O)c1ccc(N2CC=CC2)nc1	-
COCCS(=O)(=O)N(Cc1ccco1)c1ccc(F)cc1F	-
O=C(c1n[nH]c(=O)c2ccccc12)N1CCN(S(=O)(=O)c2cccc(Cl)c2)CC1	87
Clc1ccc2nc(-c3ccncc3)c(Nc3ccc4c(c3)OCO4)n2c1	-
CC1ON=C(c2ccco2)N(Cc2ccc(S(C)(=O)=O)cc2)C1=O (stereo not drawn)	66.5
Cn1cc(C(=O)NNC(=O)Cc2cccnc2)c2ccccc21	-
Cc1ccc(C(=O)c2nc3c(n2O)CCCCC3)cc1	90
O=C(O)c1cncc(-c2cc3ccccc3s2)c1	-
O=C(Nc1cccnc1)c1ccc(-c2cccc3cccnc23)o1	-
CCCOC1CCCN(c2cc(CCN)nc(C)n2)C1 (stereo not drawn)	97
SMILES	mcGAS RapidFire
CCCn1cc(NC(=O)c2cc(-c3ccccc3)on2)cn1	72
CC(C)OC(=O)C(C#N)=Cc1ccc([N+](=O)[O-])o1	64.3
CCC(=O)C(C#N)c1nnc(-c2ccccc2)s1 (stereo not drawn)	95
CC(C)c1cc(-c2nn3c(C(C)(C)C)nnc3s2)n[nH]1	75
CS(=O)(=O)c1ncc2c(n1)c(=O)c(C#N)c1[nH]c3ccccc3c(=O)n12	67.4
O=C(O)C=Cc1ccc([N+](=O)[O-])o1	-
Cc1ccc(Cl)cc1N=Cc1nc(-c2cccc3ccccc23)oc1O	82.6
